Reference: PubChem BioAssay (NCATS)
Records with an inconclusive call do not appear. Calls of active or inactive are those of the source. Calls come from the whole dose curve; as a rule, active = well fitted activation curve with a large enough effect; inconclusive = small, poorly fitted or top-dose-only effect; inactive = no such curve, though single readings can be large or run the other way.

target: Rap guanine nucleotide exchange factor 3 (Homo sapiens) (UniProt O95398); test: Confirmatory qHTS for agonist of cAMP-regulated guanine nucleotide exchange factor 3 (EPAC1) (AID 1645881); details: EPAC1 Rap1B BODIPY-GDP exchange fluorescence; series mostly up to 154 µM;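 note: EPAC1 catalysed release of BODIPY-GDP from Rap1B seen as fluorescence loss; nearly all actives have a fitted effect of over 75% in size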
Sequence (O95398 whole entry, looked up): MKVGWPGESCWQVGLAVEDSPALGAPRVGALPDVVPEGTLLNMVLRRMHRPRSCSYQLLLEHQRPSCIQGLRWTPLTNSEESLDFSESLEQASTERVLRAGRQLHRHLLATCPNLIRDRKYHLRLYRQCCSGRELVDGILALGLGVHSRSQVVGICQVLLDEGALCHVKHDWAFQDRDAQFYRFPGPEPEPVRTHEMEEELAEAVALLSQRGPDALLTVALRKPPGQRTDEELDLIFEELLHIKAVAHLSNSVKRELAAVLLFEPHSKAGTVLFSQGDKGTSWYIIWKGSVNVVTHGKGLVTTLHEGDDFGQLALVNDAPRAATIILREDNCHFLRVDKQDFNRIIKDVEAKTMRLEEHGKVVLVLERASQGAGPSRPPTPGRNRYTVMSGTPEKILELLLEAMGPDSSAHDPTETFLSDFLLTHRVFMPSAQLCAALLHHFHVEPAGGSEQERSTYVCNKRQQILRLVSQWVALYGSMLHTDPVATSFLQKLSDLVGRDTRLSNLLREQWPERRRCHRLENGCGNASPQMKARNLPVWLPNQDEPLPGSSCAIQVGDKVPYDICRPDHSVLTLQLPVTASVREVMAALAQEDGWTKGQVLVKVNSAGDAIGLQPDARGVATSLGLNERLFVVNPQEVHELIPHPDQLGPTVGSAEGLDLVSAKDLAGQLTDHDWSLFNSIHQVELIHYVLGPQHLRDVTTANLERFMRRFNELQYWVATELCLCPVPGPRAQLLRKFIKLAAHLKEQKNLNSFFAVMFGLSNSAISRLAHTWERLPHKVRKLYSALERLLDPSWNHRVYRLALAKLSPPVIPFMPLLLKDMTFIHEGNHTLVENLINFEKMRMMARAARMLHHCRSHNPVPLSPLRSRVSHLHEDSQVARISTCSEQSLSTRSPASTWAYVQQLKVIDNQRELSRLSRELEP

Potency, inactive:
ON=C(c1ccccc1)c1ccc2c3c(cccc13)CC2
Nc1ccc2ccc(O)cc2c1
Cc1cc(/C=C2\C(=N)N3N=C(c4ccco4)SC3=NC2=O)c(C)n1Cc1ccccc1
Oc1cccc(C=Nc2cccc3ccccc23)c1O
COc1ccc(Cl)cc1NC(=O)CN(C)C(=O)c1cc(-c2ccncc2)nc2ccccc12
S=c1[nH]nc(-c2cc(-c3ccccc3)n[nH]2)n1/N=C/c1cccc(Cl)c1
COc1cc2c(cc1OC)C(c1cccs1)N(C(=O)C(C)C)CC2 (stereo not given)
O=C1CSC(c2cccc(Cl)c2Cl)N1c1ccccn1 (stereo not given)
Cc1ccc(C)c(OC(C)C(=O)Nc2ccc(S(=O)(=O)Nc3nccs3)cc2)c1 (stereo not given)
Cc1ccc(C(=O)c2cn(Cc3cccc(C)c3)c3nc(C)ccc3c2=O)cc1
COCCCNC(=O)C[C@@H]1C[C@@]2(C(=O)OC)CCCCC=C2N(Cc2cccc3ccccc23)C1=O
COc1cc2c(cc1OC)C(COc1cc(C)cc(C)c1)N(C(C)=O)CC2 (stereo not given)
O=C(COC(=O)C1(c2ccc(Cl)cc2)CCCC1)NCc1ccco1
CC(C)Cc1ccc(CN2C(C(C)C)C(=O)N(Cc3cn(CCC4OCCO4)nn3)CCS2(=O)=O)cc1 (stereo not given)
O=C1/C(=C/c2cccs2)COc2ccccc21
Cn1c(SCC(=O)c2cc(Cl)c(Cl)s2)nnc1-c1ccco1
Oc1ccc(-c2nc(-c3ccc(O)c(O)c3)cs2)cc1
N#C/C(=C/C1=C(N2CCOCC2)C(=C/c2cccc([N+](=O)[O-])c2)/CC1)C(=O)Nc1ccccc1F
CCN(CCCNC(=O)c1cc2cc3ccc(OC)cc3nc2s1)c1cccc(C)c1
O=C(Nc1cccc(F)c1)c1ccc(-c2cccnc2)c2ccoc12
CC1=NN(c2ccc(C)c(C)c2)C(=O)C1C(c1cccc(O)c1)C1C(=O)N(c2ccc(C)c(C)c2)N=C1C (stereo not given)
O=c1[nH]cc(N=Cc2cc(Cl)cc(Cl)c2O)c(=O)[nH]1
O=S(=O)(Nc1nc2ccc(Cl)cc2s1)c1cccs1
COc1ccc(CC(=O)NCc2ccc3c(c2)CCN3C(=O)c2ccc(Cl)cc2)cc1OC
Cc1ccc(Nc2c(-c3ccccn3)nc3cccc(C)n23)cc1
COc1ccc(NC(=O)CN2CCN(c3c(C)cc(C)cc3C)CC2)cc1
CC(C)c1ccc(/C=C/C(=O)Nc2ccc(CN3CCOCC3)cc2)cc1
O=C(OCC1OC(n2ncc(=O)[nH]c2=O)C(OC(=O)c2ccccc2)C1OC(=O)c1ccccc1)c1ccccc1 (stereo not given)
CCN(C(=O)Cn1c(C(=O)OC)cc2sccc21)c1cccc(C)c1
Cc1ccc(/C=C(\C#N)C(=O)Nc2cccc3ncccc23)o1
O=c1cc(-c2ccccc2)[nH]n1-c1nc2ccccc2s1
CCc1ccc2c(c1)NC(=O)C2(C)Cc1ccc(Cl)s1 (stereo not given)
C[C@@H]1CC=C[C@@H]2[C@H]1C(=O)N(Cc1ccccc1)[C@H]2c1ccccc1Br
CCc1ccc(C(c2ccccc2)c2c(C)[nH]c3ccccc23)s1 (stereo not given)
COc1ccc(NC(=O)CN(C)C(=O)c2cc(-c3ccco3)nc3ccccc23)cc1
COc1ccc(NC(=O)CSc2sc3c(O)cc(=O)[nH]c3c2C#N)c(OC)c1
C[C@H](c1ccccc1)N1C[C@H](COCc2ccccc2)Oc2cc(N3CC[C@@H](O)C3)ccc2S1(=O)=O
CCOC(=O)c1cc2c(ccn2C)n1CC(=O)N1CCN(c2cccc(C(F)(F)F)c2)CC1
O=C(N/N=C/c1ccc(Sc2ccccn2)o1)c1cc2ccccc2cc1O
CC(C)CC(NS(=O)(=O)OCC(Cl)(Cl)Cl)c1ccccc1 (stereo not given)
